Measurements: PubChem BioAssay (Tox21)
“And” between values parts separate entries of the source, which are not always exact repeats. Equal entries are not always repeated. Inconclusive results are not listed. Entries that show only a call come without a potency. Where a structure was tested more than once in an assay, its records may differ in their call. The source made the active and inactive calls. Unless noted, the call rests on the fitted dose curve; in most records, active means well fitted curve in the direction sought with a large enough effect in the repeat runs; inconclusive means weak or mixed curves; inactive means no such curve, though single readings can be large; an effect the other way counts as inactive or inconclusive.

Columns and labels:
[1] = biological target: Luciferin 4-monooxygenase (Photinus pyralis) (UniProt P08659); experiment: qHTS assay to identify small molecule inhibitors of firefly luciferase (AID 1224835); further: nearly all actives have a fitted effect of over 25% in size
Method in brief: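 Inhibition of purified Photinus luciferase is measured by luminescence. Substrate levels (D-luciferin, ATP) sit at their KM values. Each compound is tested in a concentration series.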

[2] = qHTS assay to identify small molecule antagonists of the constitutive androstane receptor (CAR) signaling pathway - cell viability counter screen (AID 1224837); further: nearly all actives have a fitted effect of over 45% in size
Method in brief: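 Fluorescence from CellTiter-Fluor served as the viability signal. Human hepatoma HepG2 cells stably bearing hCAR and CYP2B6-2.2kb received compound plus CITCO (50 nM final) for 23 hr.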

[3] = biological target: Nuclear receptor subfamily 1 group I member 3 (Homo sapiens) (UniProt Q14994); experiment: qHTS assay to identify small molecule antagonists of the constitutive androstane receptor (CAR) signaling pathway (AID 1224838);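 further: HepG2 cells stably expressing hCAR with CYP2B6 luciferase reporter stimulated by CITCO; nearly all actives have a fitted effect of over 40% in size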
Method in brief: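 Quantitative HTS in double-stable HepG2-CYP2B6-hCAR cells. After 4 h plating, cells get compound (15 concentrations) and CITCO at 50 nM final, incubate 24 h at 37 C, then ONE-Glo luminescence is read.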

[4] = biological target: Nuclear receptor subfamily 1 group I member 3 (Homo sapiens) (UniProt Q14994); experiment: qHTS assay to identify small molecule agonists of the constitutive androstane receptor (CAR) signaling pathway (AID 1224839);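 further: HepG2 cells stably carrying human CAR and a CYP2B6 luciferase reporter; nearly all actives have a fitted effect of over 15% in size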
Method in brief: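 HepG2 cells stably co-transfected with hCAR and a CYP2B6-2.2kb luciferase reporter; compounds at 15 concentrations with 0.75 uM PK11195 present. After 24 hr at 37 C, luciferase read by ONE-Glo luminescence.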

[5] = qHTS assay to identify small molecule antagonists of the estrogen related receptor signaling pathway with the pleiotropic PPARgamma coactivator (PGC) from Tox21 10K library - cell viability counter screen (AID 1224840; active means well fitted cell-killing curve with a large enough effect in the repeat runs, not every such curve was filed as active; further: nearly all actives have a fitted effect of over 40% in size; further: potency means the concentration at half of the fitted maximal effect)
Method in brief: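 Compounds in DMSO, alongside positive and negative controls, were pinned onto PGC/ERR cells (2,000 per well). Exposure lasted 17.5 hours at 37 C, followed by a 30-minute CellTiter-Fluor incubation and fluorescence reading.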

[6] = biological target: Thyrotropin receptor (Homo sapiens) (UniProt P16473); experiment: qHTS assay to identify small molecule agonists of the thyroid stimulating hormone receptor (TSHR) signaling pathway (AID 1224843; calls by dose curve; further: nearly all actives have a fitted effect of over 45% in size)
Method in brief: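 Screening of the Tox21 10K collection used HEK293 cells engineered with TSHR at 800 cells per well. After a 30-min room-temperature compound exposure, HTRF cAMP reagents were added and fluorescence recorded 1 h later.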

[7] = qHTS assay to identify small molecule agonists of the hypoxia (HIF-1) signaling pathway - cell viability counter screen (AID 1224844; calls by dose curve; further: nearly all actives have a fitted effect of over 50% in size; further: potency means the concentration at half of the fitted maximal effect)
Method in brief: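 Luminescent ATP content (CellTiter-Glo, 30 min, room temperature) served as the viability measure in HRE-bla ME-180 cells exposed to compounds for 17 hrs in low-serum medium (0.5% dialyzed FBS).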

[8] = qHTS assay to identify small molecule agonists of H2AX (AID 1224845; active means well fitted activation curve with a large enough effect in the signal ratio in the repeat runs, not every such curve was filed as active; the % refers to the signal ratio)
Method in brief: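 Phospho-H2AX Ser139 measured by HTRF (ex 320 nm; em 665 and 620 nm) after 24 hr antibody incubation. Compounds, 15 concentrations, 0.76% DMSO, were applied to CHO-K1 cells for 3hr at 37C before lysis.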

[9] = qHTS RealTime-Glo MT Cell Viability Assay in HepG2 cells - 24 hour (AID 1224867); further: nearly all actives have a fitted effect of over 50% in size
Method in brief: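 Viability was tracked continuously by NanoLuc luminescence from prosubstrate reduced by living HepG2 cells, at successive time points over 40 h of compound exposure. Cells with reagent were preincubated 5 h at 37 °C before compound addition.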

[10] = qHTS RealTime-Glo MT Cell Viability Assay in HEK293 cells - 32 hour (AID 1224868); further: nearly all actives have a fitted effect of over 50% in size; further: potency means the concentration at half of the fitted maximal effect
Method in brief: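 Viability tracked continuously by luminescence as live cells reduce a prosubstrate for NanoLuc; HEK293 cells preincubated 5 h, compound-treated at 37 C, and read at 0, 8, 16, 24, 32 and 40 h.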

[11] = A CellTox Green Cytotoxicity Assay to monitor cytotoxicity in HEK293 cells - 0 hour (AID 1224869); further: nearly all actives have a fitted effect of over 50% in size
Method in brief: (§1)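 Each value comes from one timepoint of a single continuous run in which HEK293 cells with CellTox Green were exposed to compound for up to 40 h at 37 C, dye fluorescence rising with cell death.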

[12] = qHTS RealTime-Glo MT Cell Viability Assay in HepG2 cells - 40 hour (AID 1224870); further: nearly all actives have a fitted effect of over 50% in size
Method in brief: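 Real-time viability: cells seeded at 600 per well together with NanoLuc and cell-permeant prosubstrate, compounds added after 5 h incubation. Luminescence tracked at 0, 8, 16, 24, 32 and 40 h of exposure.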

[13] = A CellTox Green Cytotoxicity Assay to monitor cytotoxicity in HEK293 cells - 40 hour (AID 1224871); further: nearly all actives have a fitted effect of over 45% in size; further: potency means the concentration at half of the fitted maximal effect
Method in brief: as §1

[14] = qHTS assay to identify small molecule agonists of the constitutive androstane receptor (CAR) signaling pathway - cell viability counter screen (AID 1224836); further: nearly all actives have a fitted effect of over 45% in size
Method in brief: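 HepG2 cells stably carrying hCAR and a CYP2B6-2.2kb reporter; 15-concentration compounds plus PK11195 (final 0.75 uM), 23 hr at 37 C/5% CO2. Viability read by CellTiter-Fluor fluorescence.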

[15] = qHTS assay to identify small molecule agonists of H2AX - cell viability counter screen (AID 1224847; calls by dose curve;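 further: wild-type CHO-K1 cells; top concentration of the series differs between compounds; nearly all actives have a fitted effect of over 30% in size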)
Method in brief: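 CHO-K1 cells plated overnight at 37C, then exposed 3 h at 37C to compounds at 15 concentrations (0.76% DMSO final). Viability by CellTiter-Glo luminescence after 30 min at room temperature.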

[16] = qHTS assay to identify small molecule agonists of the hypoxia (HIF-1) signaling pathway (AID 1224846; active means well fitted activation curve with a large enough effect in the signal ratio in the repeat runs, not every such curve was filed as active; the % refers to the signal ratio)
Method in brief: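 Measured by blue/green FRET after loading CCF4-AM: beta-lactamase expressed from a hypoxia response element in ME-180 cells. Test agents were delivered in DMSO and left 17 hrs; cells had been plated 5 hrs earlier in low-serum (0.5% dialyzed FBS) medium.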

[17] = qHTS assay to identify small molecule antagonists of the estrogen related receptor signaling pathway with the pleiotropic PPARgamma coactivator (PGC) from Tox21 10K library (AID 1224841; call rule not given here)
Method in brief: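 Compound exposure ran 18 hours at 37 C in PGC/ERR cells (2,000/well) that had first rested 6 hours in a 37 C/5% CO2 incubator. Luciferase activity was then detected with One-Glo after a 30-minute room-temperature step.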

[18] = qHTS assay to identify small molecule agonists of the estrogen related receptor signaling pathway with the pleiotropic PPARgamma coactivator (PGC) from Tox21 10K library (AID 1224842); further: nearly all actives have a fitted effect of over 15% in size
Method in brief: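 Luminescence from One-Glo (30 min, room temperature) measured after PGC/ERR cells had 18 h at 37 C with pinned compound (23 nL in DMSO). Cells had been seeded at 2,000 per well and pre-incubated 6 h.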

[19] = qHTS assay to identify small molecule antagonists of the estrogen related receptor (ERR) signaling pathway from Tox21 library (AID 1224848); further: nearly all actives have a fitted effect of over 50% in size
Method in brief: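 Antagonist-mode screen of the Tox21 10K library in an NTP-provided ERR reporter cell line; 18 h compound exposure at 37 C, luminescence measured with ONE-Glo.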

[20] = qHTS assay to identify small molecule agonists of the estrogen related receptor (ERR) signaling pathway from Tox21 library (AID 1224849; calls by dose curve; further: nearly all actives have a fitted effect of over 15% in size); conditions: ERR reporter cell line, ONE-Glo luciferase, 18 h; at 92.4 µM (top of the series)
Method in brief: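 We plated ERR reporter cells, waited 6 h, added compounds in DMSO by pin tool and incubated them 18 h at 37 C. ONE-Glo was then added and luminescence read after 30 min.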

Thyrotropin receptor (Homo sapiens), sequence (P16473 whole entry, looked up): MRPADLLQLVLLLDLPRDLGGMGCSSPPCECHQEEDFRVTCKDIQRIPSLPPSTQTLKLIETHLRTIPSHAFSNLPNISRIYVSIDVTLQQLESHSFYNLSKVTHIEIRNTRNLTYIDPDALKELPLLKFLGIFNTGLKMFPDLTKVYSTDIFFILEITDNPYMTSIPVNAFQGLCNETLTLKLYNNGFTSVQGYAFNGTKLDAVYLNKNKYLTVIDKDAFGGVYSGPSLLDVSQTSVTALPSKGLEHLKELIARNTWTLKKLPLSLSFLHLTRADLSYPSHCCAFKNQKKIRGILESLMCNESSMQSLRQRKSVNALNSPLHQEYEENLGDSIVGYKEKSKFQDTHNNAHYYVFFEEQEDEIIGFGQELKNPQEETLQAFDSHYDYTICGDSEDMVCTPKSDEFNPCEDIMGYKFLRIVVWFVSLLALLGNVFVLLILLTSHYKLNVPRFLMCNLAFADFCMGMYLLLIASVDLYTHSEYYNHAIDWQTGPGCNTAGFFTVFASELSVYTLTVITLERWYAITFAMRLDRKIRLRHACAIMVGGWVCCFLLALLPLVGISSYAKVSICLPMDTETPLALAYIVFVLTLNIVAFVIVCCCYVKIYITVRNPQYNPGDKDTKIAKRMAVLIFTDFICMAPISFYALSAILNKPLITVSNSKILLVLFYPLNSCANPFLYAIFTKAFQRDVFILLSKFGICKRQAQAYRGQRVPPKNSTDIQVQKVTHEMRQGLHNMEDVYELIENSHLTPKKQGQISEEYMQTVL
Nuclear receptor subfamily 1 group I member 3 (Homo sapiens), sequence (Q14994 whole entry, looked up): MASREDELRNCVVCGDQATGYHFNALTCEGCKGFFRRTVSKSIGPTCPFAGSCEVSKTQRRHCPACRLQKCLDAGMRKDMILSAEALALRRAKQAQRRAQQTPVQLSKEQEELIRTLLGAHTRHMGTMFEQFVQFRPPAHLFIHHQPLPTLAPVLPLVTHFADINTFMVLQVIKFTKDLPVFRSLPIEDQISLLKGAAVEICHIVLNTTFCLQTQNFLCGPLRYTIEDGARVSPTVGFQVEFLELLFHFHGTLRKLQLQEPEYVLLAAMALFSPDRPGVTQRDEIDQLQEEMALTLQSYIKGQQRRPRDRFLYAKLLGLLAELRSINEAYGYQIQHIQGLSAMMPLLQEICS
Luciferin 4-monooxygenase (Photinus pyralis), sequence (P08659 whole entry, looked up): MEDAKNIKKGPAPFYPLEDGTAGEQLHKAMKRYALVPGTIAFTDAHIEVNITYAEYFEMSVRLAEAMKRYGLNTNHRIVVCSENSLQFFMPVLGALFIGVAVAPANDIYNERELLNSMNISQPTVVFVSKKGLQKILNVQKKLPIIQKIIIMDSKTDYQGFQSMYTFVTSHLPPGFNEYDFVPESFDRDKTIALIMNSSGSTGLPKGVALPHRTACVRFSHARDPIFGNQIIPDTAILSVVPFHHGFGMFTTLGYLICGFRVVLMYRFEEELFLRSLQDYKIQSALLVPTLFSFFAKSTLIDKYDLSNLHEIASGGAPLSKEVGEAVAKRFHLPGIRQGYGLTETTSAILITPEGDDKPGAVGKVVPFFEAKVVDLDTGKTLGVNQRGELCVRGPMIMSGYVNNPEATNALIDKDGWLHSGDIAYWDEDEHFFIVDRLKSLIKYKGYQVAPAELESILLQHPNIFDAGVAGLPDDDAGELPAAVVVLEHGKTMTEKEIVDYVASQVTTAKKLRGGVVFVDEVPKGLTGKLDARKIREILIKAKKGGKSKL

| SMILES | Potency [1] | Potency [2] | Potency [3] | Potency [4] | Potency [5] | Potency [6] | Potency [7] | Potency [8] | outcome [9] | Potency [10] | Potency [11] | outcome [12] | Potency [13] | Potency [14] | Potency [15] | outcome [16] | Potency [17] | Potency [18] | Potency [19] | activity change, positive = activation [20] |
| --- | --- | --- | --- | --- | --- | --- | --- | --- | --- | --- | --- | --- | --- | --- | --- | --- | --- | --- | --- | --- |
| NC(=O)OCC(COC(N)=O)c1ccccc1 | inactive | inactive | inactive | inactive | inactive | inactive | inactive | inactive | inactive | inactive | inactive | inactive | inactive |  |  |  |  |  |  |  |
| N[C@@H](Cc1c[nH]c2ccccc12)C(=O)O | inactive | inactive |  |  | inactive | inactive | inactive | inactive | inactive | inactive | inactive | inactive | inactive | inactive | inactive |  |  |  |  |  |
| C#C[C@]1(O)CC[C@H]2[C@@H]3CCC4=CC(=O)CC[C@@H]4[C@H]3CC[C@@]21CC | inactive | inactive |  |  | inactive |  | inactive | inactive | inactive | 43.6 µM (active) and inactive | inactive | inactive | 49.1 µM (active) and inactive | inactive |  | inactive |  |  |  |  |
| CC(=O)Oc1ccccc1C(=O)O | inactive | inactive |  |  | inactive |  | inactive | inactive | inactive | inactive | inactive | inactive | inactive | inactive | inactive |  |  |  |  |  |
| Nc1cccc(N)c1 | inactive | inactive | inactive | inactive | inactive |  | inactive | inactive | inactive | inactive | inactive | inactive | inactive | inactive |  |  |  |  |  |  |
| CC(O)COc1ccccc1 (stereo not drawn) | inactive | inactive | inactive | inactive | inactive | inactive | inactive | inactive | inactive | inactive | inactive | inactive | inactive |  |  |  |  |  |  |  |
| C=C(C)C(N)=O | inactive | inactive | inactive | inactive | inactive |  | inactive | inactive | inactive | inactive | inactive | inactive | inactive |  |  | inactive | inactive | inactive | inactive | 10.9% (inactive) and 3.35% (inactive) |
| CC1=NN(c2ccccc2)C(=O)C1 | inactive | inactive |  |  | inactive | inactive | inactive | inactive | inactive | inactive | inactive | inactive | inactive | inactive | inactive |  |  |  |  |  |
| COc1cc2c(c(OC)c1OC)-c1ccc(OC)c(=O)cc1[C@@H](NC(C)=O)CC2 | inactive |  |  |  | 2.4 µM (active) and inactive |  | 48.4 µM (active) and inactive | inactive | inactive | 24.3 nM (active) | inactive | inactive | 34.3 µM (active) and inactive | inactive | inactive | inactive |  |  |  |  |
